The list is not random: actives were taken first. Their share in the collection is about 3.5%.
Mtb bLac sens: beta-lactam sensitization of Mtb H37Rv, H37Rv; M. tuberculosis H37Rv growth with meropenem, percent inhibition; inhibition, % at 25 µM; 0.27% of 330,000 active; AID 434955, 2010; call rule not given here;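 further: growth measured after seven days incubation then overnight dye step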
Rv3671c inh: Rv3671c serine protease inhibitors, primary screen, biochemical, fluorescence polarization, M. tuberculosis H37Rv. 0.048% of 320,000 active. inhibition, % at 5.96 µM. AID 2606, 2010. P9WHR9; in the data active means inhibition above about 38%;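 further: extracellular domain of Rv3671c used as enzyme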
UGM FP inh: M. tuberculosis UGM enzyme inhibitors, primary screen, biochemical, fluorescence polarization, single point | UDP-galactopyranose mutase (Mycobacterium tuberculosis (strain ATCC 25618 / H37Rv)), … | purified UGM, fluorescence polarization probe displacement | inhibition, % at 10 µM | 0.06% of 320,000 active; in the data active means inhibition above about 10%, passing the limit was not always enough
Target sequence (P9WIQ1 whole entry, looked up): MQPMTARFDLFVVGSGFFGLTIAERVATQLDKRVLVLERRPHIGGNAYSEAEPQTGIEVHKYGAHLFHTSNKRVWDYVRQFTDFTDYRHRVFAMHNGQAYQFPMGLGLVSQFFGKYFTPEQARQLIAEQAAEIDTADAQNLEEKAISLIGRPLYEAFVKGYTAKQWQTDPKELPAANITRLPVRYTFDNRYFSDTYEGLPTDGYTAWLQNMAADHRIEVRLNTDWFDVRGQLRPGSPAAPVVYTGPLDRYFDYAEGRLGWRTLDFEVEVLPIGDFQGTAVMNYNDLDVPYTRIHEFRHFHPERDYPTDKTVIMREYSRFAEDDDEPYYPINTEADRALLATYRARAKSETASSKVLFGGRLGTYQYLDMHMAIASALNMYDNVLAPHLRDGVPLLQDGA
GDH-TPI counter-1: GDH-TPI coupling enzyme inhibitors, primary screen, artefact control for M. tuberculosis FBA inhibitor project, biochemical, absorbance, full deck; inhibition, % at 4.8 µM; 1.2% of 360,000 active; GDH-TPI coupled enzyme counterscreen, NADH absorbance; AID 588335, 2011; in the data active means inhibition above about 30%
FBA Mtb inh: Mtb FBA enzyme inhibitors, primary screen, biochemical, fluorescence, strain H37Rv; purified M. tuberculosis FBA, fluorescence read-out; Fructose-bisphosphate aldolase (Mycobacterium tuberculosis (strain ATCC 25618 / H37Rv)), …; 2.3% of 360,000 active; inhibition, % at 1 µM
Mtb FBA inh conf: M. tuberculosis aldolase blockers, biochemical, fluorescence, strain H37Rv, confirmation; shares compounds with FBA Mtb inh; purified M. tuberculosis FBA, fluorescence read-out; inhibition, % at 1 µM; 78% of 5,600 active; AID 651616, 2012
GDH-TPI counter-2: GDH-TPI coupling enzyme inhibitors, artefact control for M. tuberculosis FBA inhibitor project, biochemical, fluorescence, high throughput. GDH-TPI coupled enzyme counterscreen. shares compounds with FBA Mtb inh. 81% of 5,600 active. AID 652141, 2013. inhibition, % at 1 µM; in the data active means inhibition above about 10%
Numbers stand for hits; – = inactive; · = not tested or not shown; + = active, no number. Unless noted, no stated cut-off is given here; in the data, active means inhibition above about 27%; inactive means the rest.

SMILES	Mtb bLac sens	Rv3671c inh	UGM FP inh	GDH-TPI counter-1	FBA Mtb inh	Mtb FBA inh conf	GDH-TPI counter-2
O=C(Cc1ccccc1)N/N=C/c1ccc2cccc(O)c2n1	–	–	–	–	–	·	·
CCOC(=O)C(C(=O)OCC)c1c([N+](=O)[O-])c(=O)n2c3c(cccc13)CCC2	–	–	–	–	–	·	·
CCc1cc(=O)oc2cc(C)cc(OCC(=O)NC3CC3)c12	–	–	–	–	65	–	22
Cc1nc(-c2cccc(S(=O)(=O)N3CCC(C)CC3)c2)cs1	–	–	–	–	41	+	+
CCOc1ccc(-c2nnc(-c3ccco3)o2)cc1OCC	–	–	–	–	74	130	119
N=c1oc2cc(O)ccc2cc1C(=O)Nc1ccc(F)cc1	–	–	–	–	90	160	134
CCCCNC(=O)c1ccc2c(OCC)n(CCCC)nc2c1	–	–	–	–	65	93	61
O=C(COC(=O)c1ccc2ccccc2c1)NCCCc1ccccc1	–	–	–	–	–	·	·
CCOC(=O)c1nn(-c2ccc3c(c2)OCCO3)cc1O	–	–	–	–	30.8	92.8	64.8
Cc1ccc(OCC(=O)N2CCOCC2)cc1C	–	–	–	–	–	·	·
COc1ccc(-c2cc3cc(OC)c(OC)cc3c(C)n2)cc1	–	–	–	–	47	73	55
O=C(NCc1ccco1)c1cc(-c2cccs2)nc2ccccc12	–	–	–	–	79	–	–
COc1ccc(NC(=O)c2cc3ccc(O)cc3o/c2=N\O)cc1	–	–	–	–	–	·	·
CCCc1nc2ccc(N)cc2c(=O)n1Cc1ccccc1Cl	–	–	–	–	28	105	83
O=c1[nH]c(C(Cl)Cl)nc2sc3c(c12)CCN(Cc1ccccc1)C3	–	–	–	–	–	·	·
O=C(O)c1cc(-c2c[nH]c3ccccc23)nc2ccc3ccccc3c12	–	–	–	–	44.9	+	135.7
O=C(NCCN1C(=O)S/C(=C\c2ccc(Cl)cc2)C1=O)C1=COCCO1	–	–	–	–	–	·	·
O=C(O)COc1ccccc1C=NNC(=O)c1ccc(NS(=O)(=O)c2cccs2)cc1	–	–	–	–	–	·	·
COc1ccc(C2NN=C(c3ccc(C)cc3)S2)cc1OC (stereo not given)	–	–	–	–	38.4	+	+
c1ccc2[nH]c(-c3ccnc4ccccc34)nc2c1	–	–	–	–	45	119	87
Cc1cc(C)c2c(=O)cc(C(F)(F)F)oc2n1	–	–	–	–	–	·	·
COc1cc(/C=N/Nc2ccccn2)ccc1O	–	–	–	–	–	·	·
COC(=O)c1cc(COc2ccc3ccc(=O)oc3c2)c(C)o1	–	–	–	–	36	–	–
Cc1cc(-c2ccccc2)nc(N(C)C)c1S(C)(=O)=O	–	–	–	–	–	·	·
O=C(COC(=O)CNC(=O)c1ccc(Cl)cc1Cl)NCc1ccco1	–	–	–	–	–	·	·
SMILES	Mtb bLac sens	Rv3671c inh	UGM FP inh	GDH-TPI counter-1	FBA Mtb inh	Mtb FBA inh conf	GDH-TPI counter-2
COc1ccc2c(c1)CCc1cc(C(=O)N3CCN(c4ccc(N5CCOCC5)nn4)CC3)sc1-2	–	–	–	34.1	40.5	+	195.2
CC(NC(=O)c1ccccc1NS(C)(=O)=O)c1ccccc1 (stereo not given)	–	–	–	–	41.6	132.7	106.3
Cc1ccc(CNC(=O)CN(C(=O)C2(C)CC(=O)N=C3C=CC=CN32)c2ccc(F)cc2)cc1 (stereo not given)	–	–	–	–	69.3	–	–
CCCc1cc(=O)n2nc(N3CCC(C(=O)N4CCN(c5cccc(OC)c5)CC4)CC3)sc2n1	–	–	–	–	–	·	·
Cc1oc2cc(O)ccc2c(=O)c1-c1ccccc1	–	–	–	–	71	199	161
CCCOc1c(Br)cc(C2C3=C(CCCC3=O)N(CC)C3=C2C(=O)CCC3)cc1OC	–	–	–	–	31.1	30.1	35.3
COCCN(CCOC)C(=O)c1ccc(SCc2ccc(C)cc2)c([N+](=O)[O-])c1	–	–	–	–	–	·	·
Cc1cn2c(nc(=O)c3cccnc32)s1	–	–	–	–	36	107	87
O=C(Nc1ccc2c(c1)C(=O)OC2)c1ccc(Cl)cc1Cl	–	–	–	–	–	·	·
Cc1ccc(OC2CCN(C(=O)[C@H]3O[C@@H](n4cnc5c(N)ncnc54)[C@H](O)[C@@H]3O)CC2)cc1	·	·	·	·	–	·	·
COc1ccc2cc(C(=O)C3CCCN(C(=O)c4cnccn4)C3)ccc2c1 (stereo not given)	–	–	–	–	88	55	45
CCCOc1ccc(-c2cn3ccccc3n2)cc1	–	–	–	–	30.2	54.8	37.6
FC(F)(F)c1cccc(CC2CN(Cc3ccccc3)Cc3ccccc3N2c2cc(Cl)cc(Cl)c2)c1 (stereo not given)	·	·	·	–	–	·	·
COCCN(C(=O)CCN1C(=O)C2CC=CCC2C1=O)c1c(N)n(CC(C)C)c(=O)[nH]c1=O (stereo not given)	–	–	–	–	–	·	·
CNc1cc(-c2cc(OC)ccc2OC)ncn1	·	·	·	–	84	–	–
CCCOc1c(Br)cc(C2C3=C(CCCC3=O)N(C)C3=C2C(=O)CCC3)cc1OC	–	–	–	–	42.3	+	+
CCOC(=O)Nc1ccc2nc(-c3cscn3)[nH]c2c1	·	·	·	–	27.7	50.5	37.9
O=S(=O)(c1cccc(Cl)c1)N1CN(CC2CCCO2)c2nc3ccccc3nc21 (stereo not given)	–	–	–	–	36.1	187.6	146.0
COCCn1c(C)cc(/C=C2/SC(=O)N(C(C)C(=O)OC)C2=O)c1C (stereo not given)	–	–	–	–	–	·	·
CC(c1ccccc1)N1CCn2c(nc3cc(NC(=O)NC4CCCCC4)ccc32)C1 (stereo not given)	–	–	–	–	56.9	55.8	52.2
